In the library only some 19% were active in any assay of this set; here they are far more common.
HT1080NT lethal = kills 2HG-producing HT-1080-NT fibrosarcoma cells | HT-1080-NT fibrosarcoma viability, CellTiter-Glo ATP luminescence, 48 h | Potency, µM (top dose mostly 46.1 µM), without a hit: at the highest dose activity, negative = less viability, usual class: cytotoxic | 360,000 tested, 1.6% active | AID 686970;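 further: NT is the 2HG producing partner of a matched IDH1 knockdown line; potency means the concentration at half of the fitted maximal effect; 0% = DMSO-treated cells and -100% = media-only wells without cells; nearly all actives have a fitted effect of over 55% in size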
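HT-1080-NT; 750 cells/well; 5% FBS RPMI; 48 h compound, 37 degrees C; CellTiter-Glo luminescence; curve fitting and curve-class assignment.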
TDP1 cell noCPT = qHTS for Inhibitors of human tyrosyl-DNA phosphodiesterase 1 (TDP1): qHTS in cells in absence of CPT; 420,000 tested, 15% active; DT40 Tdp1-/- hTDP1 cells, no CPT, ATP luminescence, 48 h; Potency, µM (titrated, usually from 46.2 µM), without a hit: at the highest dose activity change, negative = growth inhibition, usual class: inhibitors; AID 686978, 2013; further: potency means the concentration at half of the fitted maximal effect; nearly all actives have a fitted effect of over 55% in size
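Growth of hTDP1-complemented DT40 Tdp1-knockout cells is measured by ATP luminescence after at least 48 hr compound exposure at 37 °C, with DMSO substituting for the 20 nM CPT used in the parallel screen.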
HT1080 IDH1KD tx = kills HT-1080 cells with IDH1 knockdown. Potency, µM (titrated, usually from 46.1 µM), for inactives: at the top dose activity, negative = toxicity, actives largely listed as cytotoxic. 360,000 tested, 2% active. HT-1080 IDH1 knockdown viability, ATP luminescence, 48 h;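 further: potency means the concentration at half of the fitted maximal effect; 0% = DMSO wells and -100% = cell-free medium wells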
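Viability of IDH1-knockdown HT-1080 fibrosarcoma cells was assessed by CellTiter-Glo after 48 h at 37 °C with titrated compound; concentration-effect curves were classified by fit quality and response size.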
IL1B secr inh = blocks inflammasome-driven IL-1 beta release | THP-1 LPS/ATP IL-1B secretion, AlphaLISA, 16 h; active compounds read low | activity change, % at 57.5 µM | 360,000 tested, 4.7% active | AID 743279; in the data active means activity change below about -50%; inconclusive means mostly about -30% to -49%
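THP-1 cells pretreated 1 hr with compounds (up to 57.5 uM final), then stimulated with LPS (250 ng/mL final) plus ATP (1.25 mM final); secreted IL-1B measured by AlphaLISA after 16 hr, decreased signal indicating inhibition.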
TDP1 cell CPT = growth inhibition of DT40 Tdp1-/-;hTDP1 cells with camptothecin (screen for TDP1 inhibitors); Potency, µM (titrated, usually from 46.2 µM), inactives show at the highest dose activity change, negative = growth inhibition, most hits filed as inhibitors; 420,000 tested, 12% active; chicken DT40 Tdp1-/-;hTDP1 cells + 20 nM CPT, ATP luminescence, 48 h; further: potency means the concentration at half of the fitted maximal effect; nearly all actives have a fitted effect of over 55% in size
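Chicken DT40 Tdp1-/- cells stably complemented with human TDP1 were seeded at 400 cells/well in medium containing 20 nM camptothecin, exposed to pin-transferred compounds, and grown at 37 °C for at least 48 hr. Viability was read as ATP luminescence.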
* marks the source's active call; other numbers are inactive results; ? = inconclusive; / = not tested or not shown; [ ] = remark or other dose. Unless noted, the call rests on the fitted dose curve; in most records, active means well fitted curve in the direction sought with a large enough effect; inconclusive means small, poorly fitted or top-dose-only effect, or another doubt; inactive means no such curve, though single readings can be large; an effect the other way counts as inactive or inconclusive. Unless noted, on the % scale 0 is the no-effect control and ±100 the full control effect.

SMILES	HT1080NT lethal	TDP1 cell noCPT	HT1080 IDH1KD tx	IL1B secr inh	TDP1 cell CPT
CCc1nc2c(c(=O)c3ccccc3n2C)c(=O)n1-c1ccc(F)cc1	-3%	?	3%	21	-7%
CCOC(=O)c1cc(OCC)c2c(ccc3ccccc32)n1	4%	?	-3%	18	-26%
COc1cc(Br)cc2cc(C(=O)N3CCOCC3)c(=O)oc12	-9%	-13%	-4%	-24	1%
O=C(CCCn1c(=O)c2ccccc2n(CC(=O)NCc2ccco2)c1=O)NCc1ccco1	15%	?	12%	-12	-4%
CCC(=O)c1cn([C@@H](CCC(OC)OC)CC(=O)OC(C)(C)C)cc1CC	12%	-27%	9%	-9	-20%
Cc1ccc2nsnc2c1S(=O)(=O)N(Cc1ccco1)Cc1cc2ccc(C)c(C)c2[nH]c1=O	9%	?	5%	-1	6%
Nc1sc(-c2ccccc2)cc1C(=O)NCCc1c[nH]c2ccccc12	?	15µM*	?	-15	16µM*
CC(C)N1CC2(CC(c3ccccc3F)=NO2)CN1C(=O)c1ccco1 (configuration not stated)	14%	-9%	9%	14	-2%
CCc1ccc(CCN2C(=O)c3ccccc3C2=O)nc1	28%	0%	?	26	-3%
COc1ccc(CCNC(=O)c2ccc3c(c2)c(C)c(C)n3Cc2ccc(F)cc2)c(OC)c1OC	/	23µM*	/	/	18µM*
Cc1ccc(NC(=S)NNC(=S)NNc2ccccc2)cc1C	0%	23µM*	-4%	-13	-6%
CC(C)(Oc1ccc(Cl)cc1)C(=O)NCC1CCCO1 (configuration not stated)	-6%	-1%	-10%	-3	2%
Cc1ccc(C(=O)N/C(=C\c2ccc(Cl)cc2)C(=O)NC2CCCCC2)cc1	/	18µM*	/	/	?
CCc1cccc(CC)c1-n1c(SCC(=O)N2CCCc3ccccc32)nc(O)cc1=O	-3%	?	-2%	28	-27%
O=C(N/N=C/c1ccc(O)cc1)c1csc2c1CCCC2	-17%	?	-18%	-62*	16%
NC(=O)CNC(=O)C1CCN(S(=O)(=O)c2ccc(-n3cnnn3)cc2)CC1	4%	5%	11%	8	-4%
Cc1ccc(CNC(=O)C(C)n2c(=O)cc(-c3ccccc3)c3c(C)nn(C)c32)cc1 (configuration not stated)	/	?	/	/	18µM*
O=C(c1ccccc1OCc1ccc(Cl)cc1)N1CCN(c2ccccn2)CC1	-18%	?	-8%	-18	23µM*
COc1ccc(-c2cc(C)no2)cc1S(=O)(=O)N1CCN(c2ccccn2)CC1	-7%	21µM*	-18%	-77*	?
Cc1ccc(-c2nc(CS(=O)CC(=O)N3CCN(c4cccc(Cl)c4)CC3)c(C)o2)cc1 (configuration not stated)	/	?	/	/	16µM*
CN(Cc1ccc(Cl)c(Cl)c1)C(=O)CN1C(=O)NC2(CCCC2)C1=O	0%	-2%	-14%	-5	-22%
Cc1cc(C)cc(NC(=O)Cn2c(C)cc(C)c(C#N)c2=O)c1	/	-15%	/	/	6%
COC(=O)c1c(NC(=O)/C=C/C(=O)O)sc(C)c1-c1ccc(C)c(C)c1	?	?	?	-95*	?
OC(COc1c(F)cc(Br)cc1F)CN1CCN(c2ccc(F)cc2)CC1 (configuration not stated)	-21%	18µM*	-3%[9.24 µM]	-20	?
COc1ccc(-c2cc(-c3nnc(COC(=O)C4CC4C)o3)c3ccccc3n2)cc1OC (configuration not stated)	4%	16µM*	10%	-53*	21µM*
SMILES	HT1080NT lethal	TDP1 cell noCPT	HT1080 IDH1KD tx	IL1B secr inh	TDP1 cell CPT
Cc1cc(=O)oc2cc(OCC(=O)NCCc3ccccc3)ccc12	2%	2%	10%	7	-1%
CCOC(=O)c1c(NC(=O)COC(=O)CCOc2ccccc2C)sc(C(=O)NC)c1C	-3%	?	-3%	-2	23µM*
CC1(CCc2ccc3c(c2)OCO3)NCCc2c1[nH]c1ccccc21 (configuration not stated)	-26%	18µM*	-19%	-57*	?
Cc1ccccc1NC(=O)c1ccc(F)c(S(=O)(=O)N2CCN(c3ccccn3)CC2)c1	?	11µM*	-29%	-23	28µM*
O=C(Nc1ccc(N2CCN(c3ncccc3C(F)(F)F)CC2)nc1)c1cccs1	18µM*	21µM*	21µM*	-101*	18µM*
CC(CNc1ccccc1O)C(=O)O (configuration not stated)	-1%	26µM*	-44%	-1	?

Bioassay records: PubChem BioAssay, National Center for Advancing Translational Sciences (NCATS)
